The source of these data is PubChem BioAssay (Tox21).

Molecules are shown by their SMILES. Several values for one entry are separate records, joined by “and”; a condition that tells them apart may be missing. Identical values can stand only once. Inconclusive results are not listed. A call without a number means that no potency is given here. Activity calls are given as the source filed them. The call rests on the fitted dose curve.
Potency means the concentration at half of the fitted maximal effect.

A short description of this assay: qHTS assay to identify small molecule antagonists of the estrogen receptor alpha (ER-alpha) signaling pathway using the BG1 cell line (AID 743080).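 Further: BG1 cells stimulated with 17beta-estradiol alongside compound; nearly all actives have a fitted effect of over 25% in size.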 The following applies: BG1Luc4E2 ERE-luciferase antagonist mode, luminescence; series mostly up to 70.3 µM. From the text:
National Center for Advancing Translational Sciences [NCATS]
NIH Chemical Genomics Center [NCGC]
U.S. Environmental Protection Agency [EPA]
National Institutes of Environmental Health Sciences [NIEHS]
National Toxicology Program [NTP]
U.S. Food and Drug Administration [FDA]
Estrogen receptor (ER), a nuclear hormone receptor, plays an important role in development, metabolic homeostasis and reproduction. Endocrine disrupting chemicals (EDCs) and their interactions with steroid hormone receptors like ER causes disruption of normal endocrine function. Therefore, it is important to understand the effect of environmental chemicals on the ER signaling pathway. To identify ER antagonists, BG1-Luc-4E2 cell line (provided by Dr. Michael Denison from University of California) has been used to screen the Tox21 10K compound library. BG1Luc4E2 cell line endogenously expresses full-length ER-alpha and is stably transfected with a plasmid containing four estrogen responsive elements (ERE) upstream of a luciferase reporter gene.
Tox21 Assay Protocol Summary:
BG1-Luc-4E2 cells were cultured in phenol red free assay medium containing 10% charcoal stripped FBS for 5 days before the assay was performed. The cells were dispensed at 4,000 cells/4 uL of assay medium per well into white wall/solid-bottom 1536-well plates using a Multidrop Combi (ThermoFisher Scientific, Waltham, MA) dispenser. The assay plates were incubated at a 37C and 5% CO2 for 24 h, and then 23 nL of compounds dissolved in DMSO, positive controls or DMSO only was transferred to the assay plate using a Pintool station (Kalypsys, San Diego, CA), followed by addition of 1 uL of 17beta-estradiol in assay medium using a Flying Reagent Dispenser (Aurora Discovery, San Diego, CA). After the plates were incubated at 37 C and 5% CO2 for 21.5 h, 1 uL of CellTiter-Fluor reagent (Promega, Madison, WI) of measuring cytotoxicity was added using Flying Reagent Dispenser (FRD) to each well. The assay plates were incubated at 37 C and 5% CO2 for additional 30 min and the fluorescence intensity was quantified by a ViewLux plate reader (PerkinElmer, Shelton, CT). For measuring luciferase reporter gene activity, 4 uL of ONE-Glo reagent (Promega) was added to each plate using an FRD and luminescence was quantified by a ViewLux plate reader after 30 min incubation at room temperature.
Background: Quantitative high-throughput screening tests each substance at several concentrations.
Take `O=C(CCCN1CCN(c2ccc(F)cc2)CC1)NC1c2ccccc2CSc2ccccc21` (stereo not given): the Potency result is “inactive”.
Still for that read-out and setting: next, `CC(C)OCC1CO1` (stereo not given): “inactive”; `CC(=O)Nc1ccccc1C`: “inactive”.
The same measure, in the same setting: next, `Cc1cc(O)c(C(C)C)cc1Cl`: “inactive”; `CCOC(=O)c1ccccc1C`: “inactive”.
Same read-out and setting: next, `CCCCCCCCCCCCCCCCBr`: “inactive”.
For the compound `[O]=[Bi]`, the activity change, negative = inhibition was 3.19% [at 8.47 µM] (inactive).
In the case of `CCC(C(=O)OCCOCCN(CC)CC)c1ccccc1` (stereo not given), the Potency result is “inactive”.
The same measure, in the same setting: next, `OC/C(Br)=C(\Br)CO`: “inactive”.
For `CC(C)CCCC(=O)O`, the Potency result is “inactive”.
The same measure, in the same setting: as for `CCCCCCCCCCOS(=O)(=O)O`, the entry is “inactive”.
Still for that read-out and setting: next, `CCC1(C)CC(=O)NC1=O` (stereo not given): “inactive”; `CCCCCCCCCCCC[N+](C)(C)CC(=O)[O-]`: “inactive”; `Cc1ccc(S(=O)(=O)NC2CCCCC2)cc1`: 68.1 µM (active).
Same read-out and setting: as for `O=C(OCCOCCO)c1ccccc1Nc1cccc(C(F)(F)F)c1`, the entry is “inactive”; as for `CC(COc1ccc(C(C)(C)C)cc1)OS(=O)OCCCl` (stereo not given), “inactive”.
With `CNC(=S)NC`, the Potency entry is “inactive”.
Same read-out and setting: next, `CCN(CC)CCNC(=O)c1ccc(NC(C)=O)cc1`: “inactive”; `OC(CCCN1CCCCC1)(c1ccccc1)c1ccccc1`: “inactive”; `O=[N+]([O-])c1cccc(S(=O)(=O)NCCNS(=O)(=O)c2cccc([N+](=O)[O-])c2)c1`: “inactive”.
The same measure, in the same setting: next, `O=Cc1c(Cl)cccc1Cl`: “inactive”.
The same measure, in the same setting: as for `CC(C)c1nnc2ccc(-c3ocnc3-c3cc(F)ccc3F)cn12`, the figure is 54.5 µM (active).
`CCc1nn(CCCN2CCN(c3cccc(Cl)c3)CC2)c(=O)n1CCOc1ccccc1`: the Potency is 7.5 µM (active) and 26.6 µM (active).
In the case of `CC(=O)[C@H]1CC[C@H]2[C@@H]3C=CC4=CC(=O)CC[C@@]4(C)[C@@H]3CC[C@]12C`, the Potency result was “inactive”.
With `CCCCC(CC)C(=O)OCCOCCOCCOCCOC(=O)C(CC)CCCC` (stereo not given), the Potency entry is “inactive”.
On the same count and under the same terms, as for `CCCCCC=CCC=CCCCCCCCC(=O)OCC`, the entry is “inactive”; as for `COc1cc2c(N3CCN(C(=O)Nc4ccc(OC(C)C)cc4)CC3)ncnc2cc1OCCCN1CCCCC1`, “inactive”.
For `C=CC(C)(O)CCCC(C)CCCC(C)CCCC(C)C` (stereo not given), the Potency entry was “inactive”.
Same read-out and setting: next, `CC(C)=CC=O`: “inactive”; `CC(C)(CCl)c1ccccc1`: “inactive”; `CN1CCCN=C1/C=C/c1cccs1`: “inactive”.
Same read-out and setting: as for `CCCCCCCCCCCC[N+](C)(C)CCCS(=O)(=O)[O-]`, the entry is “inactive”; as for `COCC(O)CO` (stereo not given), “inactive”; as for `CCC(C)(O)CCC=C(C)C` (stereo not given), “inactive”.
The same measure, in the same setting: as for `CC(=O)OCC(=O)[C@H]1CC[C@H]2[C@@H]3CCC4=CC(=O)CC[C@]4(C)[C@H]3CC[C@]12C`, the entry is “inactive”.
Take `Brc1cc(-c2ccc(Br)c(Br)c2Br)cc(Br)c1Br`: the Potency entry is “inactive”.
On the same count and under the same terms, next, `CCCOc1ccc(S(=O)(=O)N2CCN(CC)CC2)cc1-c1nc2c(CC)n(Cc3ccccn3)nc2c(=O)[nH]1`: “inactive”; `CC(=O)Nc1ccc(N)cc1`: “inactive”; `CCOC(=O)OCC`: “inactive”.
Same read-out and setting: as for `CCC(C)(C)C1CCC(O)CC1` (stereo not given), the entry is “inactive”.
